Experimental data from the antibiotic and cytotoxicity screens of Wong et al. (2023).
About 3,300 (8.5%) of roughly 39,000 compounds were called active. The sample holds actives, similar compounds and a random draw of the others, so the mix is not that of the screen.

The compounds below were run on HepG2 (assay: cytotoxicity call (relative viability < 0.9)). Settings: 10 µM.

Row | Compound | cytotoxicity call
1 | C[C@@H]1CN([C@@H](C)CO)C(=O)Cc2cc(NC(=O)Nc3ccc(F)cc3)ccc2O[C@@H]1CN(C)Cc1ccc(-c2ccccc2)cc1 | active
2 | Cc1noc(C)c1NC(=O)Nc1ccc2c(c1)C(=O)N([C@H](C)CO)C[C@H](C)[C@H](CN(C)Cc1ccc(C(=O)Nc3ccccc3N)cc1)OCCCC[C@@H](C)O2 | inactive
3 | COc1ccc(NC(=O)Nc2ccc3c(c2)C(=O)N([C@@H](C)CO)C[C@@H](C)[C@H](CN(C)Cc2ccccc2)OCCCC[C@@H](C)O3)cc1 | inactive
4 | CN1C(=O)[C@@H]2[C@@H]3C[C@H]4[C@@H](O[C@H]1[C@H]42)[C@H]3O | inactive
5 | C[C@@H]1CN([C@H](C)CO)C(=O)c2cccc(NC(=O)Nc3ccccc3)c2O[C@H]1CN(C)C(=O)Nc1ccc(C(F)(F)F)cc1 | inactive
6 | Nc1ccc2c(c1)nc(CO)n2CCO | inactive
7 | C[C@@H]1CN([C@H](C)CO)C(=O)c2cccc(NC(=O)CCCCCC(=O)Nc3ccccc3N)c2O[C@@H]1CN(C)Cc1ccccc1 | inactive
8 | Cc1ccc(S(=O)(=O)N2C[C@@H](O)COC[C@@H]3O[C@H](CC(=O)NCCCN(C)C)CC[C@H]32)cc1 | inactive
9 | Cc1cn([C@H]2O[C@@H](CO)[C@H](O)[C@H]2F)c(=O)[nH]c1=O | inactive
10 | C[C@H](CO)N1C[C@H](C)[C@@H](CN(C)Cc2ccc(-c3ccccc3)cc2)Oc2ccc(NS(=O)(=O)c3ccccc3)cc2CC1=O | inactive
11 | OCC1OC(OCCc2ccc(O)cc2)C(O)C(O)C1O (stereo not drawn) | inactive
12 | C[C@@H]1[C@@H]([Si](C)(C)F)[C@H](CCn2cc([C@H](O)c3ccccc3)nn2)O[C@@]12C(=O)N(c1ccccc1)c1ccccc12 | active
13 | COc1ccc(-c2cc(=O)c3c(O)cc(O[C@@H]4O[C@H](CO)[C@@H](O)[C@H](O)[C@H]4O[C@@H]4O[C@H](COC(C)=O)[C@@H](O)[C@@H](O)[C@H]4O)c(O)c3o2)cc1 | inactive
14 | N[C@@H](Cc1ccc2nonc2c1)C(=O)O | inactive
15 | O=C1CN(c2ccccc2)C(=O)N1 | inactive
16 | CC(C)NC(=O)Nc1ccc2c(c1)CC(=O)N([C@H](C)CO)C[C@H](C)[C@@H](CN(C)S(=O)(=O)c1cn(C)cn1)O2 | inactive
17 | CC(C)NC(=O)Nc1ccc2c(c1)C(=O)N([C@@H](C)CO)C[C@@H](C)[C@H](CN(C)Cc1ccc(Oc3ccccc3)cc1)O2 | inactive
18 | C[C@@H]1CCCCO[C@@H](CN(C)Cc2ccc(C(F)(F)F)cc2)[C@@H](C)CN([C@H](C)CO)C(=O)c2cc(NC(=O)Nc3ccc(F)cc3)ccc2O1 | inactive
